Screens (PubChem)
Most compounds without a hit are left out; they make up all but 18% or so of the library.
TDP1 inh: TDP1 (human) enzyme inhibition. actives 0.28% (n = 350,000). Potency, µM (series often up to 130 µM), for the others: at the top dose activity change, negative = inhibition, usual class: inhibitors. recombinant TDP1, AlphaScreen DNA substrate cleavage. AID 485290. Q9NUW8; note: potency is the fitted concentration of half-maximal effect; nearly all actives have a fitted effect of over 40% in size
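Here, a 5' biotin and 3' phosphotyrosine-FITC DNA oligonucleotide reports Tdp1 activity: intact substrate bridges AlphaScreen beads, while cleavage leaves a 3' phosphate and drops signal. All incubations at room temperature.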
DT40 TDP1 CPT: DT40-hTDP1 cell growth loss with CPT; chicken DT40 Tdp1-/-;hTDP1 cells + 20 nM CPT, ATP luminescence, 48 h; Potency, µM (highest dose often 46.2 µM), for inactives: at the top dose activity change, negative = growth inhibition, actives largely listed as inhibitors; actives 12% (n = 420,000); note: potency is the fitted concentration of half-maximal effect; nearly all actives have a fitted effect of over 55% in size
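Chicken DT40 Tdp1-/- cells stably complemented with human TDP1 were seeded at 400 cells/well in medium containing 20 nM camptothecin, exposed to pin-transferred compounds, and grown at 37 °C for at least 48 hr. Viability was read as ATP luminescence.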
IL-1B inflam inh: blocks inflammasome-driven IL-1 beta release; THP-1 LPS/ATP IL-1B secretion, AlphaLISA, 16 h; active compounds read low; activity change, % at 57.5 µM; actives 4.7% (n = 360,000); AID 743279; in the data active = activity change below about -50%; inconclusive = mostly about -30% to -49%
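Secreted IL-1B measured by AlphaLISA bead assay after 16 h compound exposure of THP-1 cells; compounds (final up to 57.5 uM) added 1 h before LPS (250 ng/mL) and ATP (1.25 mM) stimulation; lower signal means less secretion.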
DT40 TDP1 no CPT: qHTS for Inhibitors of human tyrosyl-DNA phosphodiesterase 1 (TDP1): qHTS in cells in absence of CPT; DT40 Tdp1-/- hTDP1 cells, no CPT, ATP luminescence, 48 h; Potency, µM (highest dose often 46.2 µM), for the others: at the highest dose activity change, negative = growth inhibition, actives largely listed as inhibitors; actives 15% (n = 420,000); AID 686978, 2013; note: potency is the fitted concentration of half-maximal effect; nearly all actives have a fitted effect of over 55% in size
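Stably hTDP1-transfected Tdp1-null chicken DT40 cells were treated with library compounds minus camptothecin and grown for at least 48 hr at 37 °C, after which cellular ATP was quantified by luminescence.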
CtBP-E1A blk: blocks the CtBP interaction with E1A; AlphaScreen GST-E1A/His-CtBP binding, 1536-well; active compounds read low; activity change, % (concentration not given with the values); actives 0.49% (n = 340,000); in the data active = activity change below about -65%; inconclusive = mostly about -30% to -63%
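In 5 uL wells, 23 nL compound meets equimolar GST-E1A and His-CtBP (5X stock 125 nM each) for 2 h, 37 °C. Beads (5X, 50 ug/mL) then 1 h, 37 °C, dark.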
Six1-Eya2 blk: blocks human Six1 binding to Eya2; AID 651725; AlphaScreen GST-Six1/His-Eya2 binding, biochemical; active compounds read low; activity change, % (concentration not given with the values); Q15475+O00167; actives 0.56% (n = 360,000); in the data active = activity change below about -65%; inconclusive = mostly about -30% to -63%
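Six1/Eya2 binding was read as AlphaScreen signal after compounds were pinned into GST-Six1 plus His-tagged Eya2 (5X stock 250/500 nM) in pH 8.0 Tris/NaCl/TCEP buffer, beads added, then incubated 1 h, 37 C, dark.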
* = called active by the depositor; ? = inconclusive; / = no result shown; [ ] = remark or other dose. Unless noted, calls come from the whole dose curve; as a rule, active = well fitted curve in the direction sought with a large enough effect; inconclusive = small, poorly fitted or top-dose-only effect, or another doubt; inactive = no such curve, though single readings can be large; an effect the other way counts as inactive or inconclusive. % is set by controls: 0 for no effect and ±100 for the full control effect.

SMILES	TDP1 inh	DT40 TDP1 CPT	IL-1B inflam inh	DT40 TDP1 no CPT	CtBP-E1A blk	Six1-Eya2 blk
NC(=O)C1(N2CCCCC2)CCN(CC(=O)Nc2cc(Cl)ccc2Cl)CC1	2.3%	-21.3%	-9.9	-21.7%	2.2	2.8
CCc1ccc(C(=O)C(C)OC(=O)Cc2n[nH]c(=O)c3ccccc23)cc1 (stereo unspecified)	2.2%	6.51µM*	5.5	7.31µM*	1.3	-2.1
COC(=O)c1cc(Br)ccc1N(Cc1cc(OC)cc(OC)c1)S(C)(=O)=O	1.5%	?	-15.0	15.8µM*	-0.7	-19.5
CC#CCN(CC#CC)S(=O)(=O)c1ccc(S(=O)(=O)N2CCOCC2)cc1	4.2%	?	7.7	16.4µM*	0.9	-1.2
O=C(CN1C(=O)C2CCCCN2c2ccc(C(=O)N3CCCC3)cc21)NCc1cccc(Cl)c1 (stereo unspecified)	1.8%	?	/	5.8µM*	/	/
Cc1c(C(c2cc3c(cc2Br)OCO3)c2c(C)n(C)n(-c3ccccc3)c2=O)c(=O)n(-c2ccccc2)n1C	4.9%	-8.7%	2.5	-18.5%	4.3	5.2
CCOc1ccc(-n2c(-c3ccc(Br)cc3)c[n+]3c2CCCCC3)cc1	3.5%	4.61µM*	-78.9*	0.366µM*	4.8	29.7
CC(C)c1ccc(NC(=S)NN2C(C)CCCC2C)cc1 (stereo unspecified)	-2.6%	-2.3%	99.0	-16.1%	0.0	-21.4
O=C(NCC1(N2CCOCC2)CCCCC1)c1cccc(S(=O)(=O)N2CCc3ccccc3C2)c1	2.6%	18.4µM*	-9.6	?	0.0	15.8
CC1=NN(Cc2ccccc2)C(=O)/C1=C\c1ccc(N(C)C)cc1	9.3%	13µM*	18.9	?	-8.1	8.3
CCOC(=O)[C@]12CCC=C1N(Cc1ccc3c(c1)OCO3)C(=O)[C@H](CC(=O)NCC1CCCCC1)C2	/	?	0.0	?	-0.4	1.9
CCC(=O)Nc1c(C)c(CC)nc2ccccc12	6.3%	-27.9%	0.0	-4.2%	3.7	-2.1
C(=C\c1ccccc1)/CN1CCN(C(c2cc3ccccc3o2)c2nnnn2C2CCCCC2)CC1 (stereo unspecified)	/	18.4µM*	?	?	-16.0	11.4
COc1ccc(OC)c(-c2cc(C(=O)N3CCN(c4ncccn4)CC3)c3ccccc3n2)c1	2.0%	16.4µM*	-10.1	18.4µM*	?	?
C/C(=N\Nc1nc(C)cc(C)n1)c1ccc(C)o1	7.0%	4.5%	-1.6	0.2%	-8.4	-12.3
COc1ccc(CSCC(=O)N/N=C/c2ccccc2O)cc1	8.1%	2.91µM*	115.4	2.59µM*	-14.6	-18.1
Cn1c(=O)c2c(SCC(=O)Nc3ccccc3F)nc(C3CC3)nc2n(C)c1=O	0.8%	?	0.0	?	3.2	5.0
COc1cccc(N2CCN(C(=O)c3c4c(nc5ccccc35)C(=O)N(C3CCCCC3)C4)CC2)c1	9.7%	20.6µM*	/	16.4µM*	/	/
Cc1csc(C(=O)O)c1-n1cccc1	12.6µM*	-15.5%	23.9	-5.9%	7.2	-2.3
CC(=C/c1ccccc1)/C=N/NC(=O)c1cccs1	4.8%	-13.2%	/	5.17µM*	0.8	-3.6
CCN1CCC2(CC1)N=C(c1ccc(F)cc1)C(=S)N2C(=O)c1ccc(C(C)(C)C)cc1	-2.7%	?	-19.4	-11.2%	2.6	0.5
CCOC(=O)C1=CCC(C(C)(C)C)N(S(=O)(=O)c2ccc(C)cc2)C1 (stereo unspecified)	/	?	58.8	?	10.9	9.2
c1ccc(-c2nc3ccccc3nc2-c2ccccn2)nc1	0.0%	2.0%	3.5	-7.4%	-9.1	-12.9
COc1ccc(C2=NN(C(=S)Nc3ccccc3)C(c3ccccc3)C2)cc1 (stereo unspecified)	2.2%	?	-10.9	18.4µM*	1.7	-20.0
CCOC(=O)c1ccc(NC(=O)c2cccc3c2C(=O)N(CC2CCCO2)C3)cc1 (stereo unspecified)	/	?	-27.4	?	5.2	-2.3
SMILES	TDP1 inh	DT40 TDP1 CPT	IL-1B inflam inh	DT40 TDP1 no CPT	CtBP-E1A blk	Six1-Eya2 blk
CCOc1ccccc1CNCc1ccc(F)cc1	-4.9%	-3.0%	-51.4*	?	3.6	8.0
CC(C)(C)OC(=O)NCc1ccc(CNC(=O)c2nc[nH]c2C(=O)N2CCc3ccccc3C2)cc1	2.2%	?	6.6	18.4µM*	-12.0	-24.7
CO[C@H]1COC(=O)[C@H]2CCCN2C(=O)C/C=C\[C@@H](C)[C@H](OC)COC(=O)C/C=C\[C@@H]1C	6.9%[21 µM]	/	/	/	/	/
CC1(C(=O)Nc2nccs2)CCN1C(=O)CC(c1ccccc1)c1ccccc1 (stereo unspecified)	/	16.4µM*	12.3	20.6µM*	-3.9	2.4
CCOc1ccc(CCNC(=O)c2cnc3c(-c4ccccc4)c(C)nn3c2C)cc1OCC	5.8%	?	/	?	/	/
Cc1c(NC(=O)c2ccc(-c3ccc(F)cc3)o2)cccc1-c1nc2ncccc2o1	0.4%[12.3 µM]	4.61µM*	/	9.2µM*	/	/
CCc1ccc(OCC(=O)Nc2ccncc2)c(Br)c1	/	?	-8.8	10.3µM*	0.3	0.6
Cc1nc([N+](=O)[O-])c(C(=O)OCc2ccc(C#N)cc2)n1C	2.6%	-3.0%	-8.0	0.4%	-9.1	3.6
Cc1ccc2nc(NC(=O)C3CCCN(S(=O)(=O)c4cccnc4)C3)sc2c1 (stereo unspecified)	6.5%	23.1µM*	-12.4	16.4µM*	-0.4	-3.7
CCCCn1c(N)c(N(CCOC)C(=O)c2ccc(S(=O)(=O)N(CC)c3ccccc3)cc2)c(=O)[nH]c1=O	/	-23.2%	7.6	-4.7%	8.5	-0.8
COc1ccc(-c2nc3n(c(=O)c2C#N)CCS3)cc1	-1.2%	2.1%	-11.6	2.6%	0.0	-14.2
O=C(c1ccccc1)c1ccc2nc(N3CCN(C(=O)c4ccco4)CC3)c3nncn3c2c1	6.1%	23.1µM*	-19.9	13µM*	-9.0	-21.2
O=C(Nc1cccc(Cl)c1N1CCCC1)c1ccc([N+](=O)[O-])o1	8.2%	-29.5%	-83.7*	-26.9%	-12.4	-19.5
Cc1c(-c2ccc(OCc3ccccc3)cc2)nc2ccccc2c1C(=O)O	/	-4.6%	55.1	10.4%	8.5	0.8
Cn1c(=O)c2c(nc(NCCc3ccccc3)n2CC(=O)NCCc2ccccc2)n(C)c1=O	4.1%	-1.6%	-6.3	5.1%	3.6	7.5
CC(Oc1ccc(F)cc1)C(=O)Nc1cc(S(=O)(=O)N2CCOCC2)ccc1N1CCCCC1 (stereo unspecified)	-10.0%	?	-19.4	16.4µM*	-2.6	-15.5
